# Test results: PubChem BioAssay (Tox21)
# Values joined by “and” are separate entries in the source; they are usually repeats but may differ in a detail not shown here. Identical values can stand only once. Active and inactive are the calls of the source. Where a call stands in place of a potency, no number is given. Calls come from the whole dose curve; as a rule, active = well fitted cell-killing curve with a large enough effect in the repeat runs; inconclusive = weak or mixed curves, or effect the other way; inactive = flat fitted curve, though single readings scatter.
# Experiment: qHTS assay to identify small molecule HDAC inhibitors - cell viability counter screen (AID 1259365); note: nearly all actives have a fitted effect of over 50% in size
# Settings: HCT-116 viability, CellTiter-Glo ATP luminescence, 2 h; series mostly up to 92.4 µM; activity change, negative = cytotoxicity: at the top concentration
# In short: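 Luminescence from CellTiter-Glo, developed 30min at room temperature, reports viability of wild-type HCT-116 cells treated 2hr with compounds at 37 C and 5% CO2 after overnight plating.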
# Potency is the fitted concentration of half-maximal effect.
Compound,Potency,"activity change, negative = cytotoxicity"
N#CCCCCC#N,inactive,
COP(=S)(OC)Oc1ccc(S(=O)(=O)N(C)C)cc1,inactive,
N#Cc1c(Cl)c(Cl)c(Cl)c(C#N)c1Cl,,24.8% (inactive)
C[C@]12CC[C@H]3[C@@H](CCC4=CC(=O)CC[C@@H]43)[C@@H]1CC[C@@H]2O,inactive,
COc1ccc(CO)cc1,inactive,
CCC(=O)Nc1ccc(Cl)c(Cl)c1,inactive,
NN=C(N)N,inactive,
OC(c1ccc(Cl)cc1)(c1cncnc1)c1ccccc1Cl (stereo not drawn),inactive,
Cl,inactive,
CC(C)(c1ccccc1)c1ccc(O)c(C(C)(C)c2ccccc2)c1,,-20.2% (inactive)
CC(C)(c1ccccc1)c1ccc(O)cc1,inactive,
COP(=O)(NC(C)=O)SC (stereo not drawn),inactive,
COC(=O)Nc1nc2ccccc2[nH]1,inactive,
CC(O)CN(CC(C)O)CC(C)O (stereo not drawn),inactive,
CCCCSP(=O)(SCCCC)SCCCC,inactive,
O=P(OCCCl)(OCCCl)OCCCl,inactive,
CCOS(=O)(=O)OCC,inactive,
CC(C)(O)C#N,inactive,
CS(=O)(=O)NC(=O)c1cc(Oc2ccc(C(F)(F)F)cc2Cl)ccc1[N+](=O)[O-],inactive,

Compound,Potency,"activity change, negative = cytotoxicity"
Nc1ccc([N+](=O)[O-])cc1N,inactive,
Oc1ccc(Cl)cc1Cc1ccccc1,inactive,
CCC1(c2ccc(N)cc2)CCC(=O)NC1=O (stereo not drawn),inactive,
NC(=O)CN1CCCC1=O,inactive,
COc1ccc(C=O)cc1OC,inactive,
O=C(O)c1nn(Cc2ccc(Cl)cc2Cl)c2ccccc12,inactive,
Brc1ccc(Br)cc1,inactive,
[CH3][Sn]([Cl])([Cl])[Cl],inactive,
O=C1C(Cl)=C(Cl)C(=O)c2ccccc21,61.3 µM (active) and 38.6 µM (active),
N#Cc1nn(-c2c(Cl)cc(C(F)(F)F)cc2Cl)c(N)c1S(=O)C(F)(F)F (stereo not drawn),inactive,
O=S(=O)(O)C(F)(F)C(F)(F)C(F)(F)C(F)(F)C(F)(F)C(F)(F)C(F)(F)C(F)(F)F,inactive,
CCCCOCC1CO1 (stereo not drawn),inactive,
ClCC(Cl)CCl,inactive,
O=C1Nc2ccc(Cl)cc2C(c2ccccc2)=NC1O (stereo not drawn),inactive,
ClC(Cl)(Cl)Br,inactive,
CC1=C(C(=O)Nc2ccccc2)SCCO1,inactive,
Clc1ccccc1-c1nnc(-c2ccccc2Cl)nn1,inactive,
CC1CC(=O)O1 (stereo not drawn),inactive,
CCOP(=O)(OCC)OCC,inactive,
